# Assay results: the supplement of paper PMC6555819
# Tests used:
# Assay in all cases: PBM binding z-score (relative to random genomic background probes); higher = stronger binding; sequences stand for … in GC…GCGATTGACAGCGTAGAATGAAGG
# [1] = test system: FXR:RXRa (NR concentration 270 nM, RXRa partner concentration 90 nM)
# Method in brief: (§1)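 Binding z-scores were set against random background probes. The data came from custom Agilent 4×180K protein-binding microarrays carrying double-stranded probes with 34-nt variable regions, incubated 1 h with ligand-free nuclear receptor dimers. Partner-specific antibodies detected binding, and scanned fluorescence was regression-normalized.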
# [2] = test system: LXRa:RXRa (NR concentration 270 nM, RXRa partner concentration 90 nM)
# Method in brief: as §1
# [3] = test system: LXRa homodimer (NR concentration 270 nM)
# Method in brief: as §1
# [4] = test system: LXRb:RXRa (NR concentration 270 nM, RXRa partner concentration 90 nM)
# Method in brief: as §1
# [5] = test system: LXRb homodimer (NR concentration 270 nM)
# Method in brief: as §1
# [6] = test system: PPARa:RXRa (NR concentration 270 nM, RXRa partner concentration 90 nM)
# Method in brief: as §1
# [7] = test system: PPARg:RXRa (NR concentration 180 nM, RXRa partner concentration 90 nM)
# Method in brief: as §1
# [8] = test system: PPARg:RXRa 270nM:90nM, anti-RXR (NR concentration 270 nM, RXRa partner concentration 90 nM)
# Method in brief: as §1
# [9] = test system: PPARg:RXRa 30nM:10nM, anti-RXR (NR concentration 30 nM, RXRa partner concentration 10 nM)
# Method in brief: as §1
# [10] = test system: PPARg:RXRa 90nM:30nM, anti-RXR (NR concentration 90 nM, RXRa partner concentration 30 nM)
# Method in brief: as §1
Sequence,PBM binding z-score [1],PBM binding z-score [2],PBM binding z-score [3],PBM binding z-score [4],PBM binding z-score [5],PBM binding z-score [6],PBM binding z-score [7],PBM binding z-score [8],PBM binding z-score [9],PBM binding z-score [10]
CCAACTAGGTCACCGGAAGGTCAAAGTCCGCATG,6.49,5.96,5.35,5.35,1.43,5.81,9.14,7.51,5.79,6.94
AGAATGAGGTTACTAAGATCAGGGAATTGCGGTC,1.46,1.24,-0.205,0.978,-0.137,2.62,2.35,2.48,0.629,1.7
CAAACTAGGTCAAAGGACAAAGTCGAGCCAACCA,4.29,3.41,0.833,2.68,0.636,5.81,10.2,8.77,8.72,9.77
TTACCAAGGTGAGAGGTCGTTGATGCACGCCTTG,1.86,1.62,0.0582,1.46,-0.758,3.59,6.22,6.4,4.84,6.5
ACTAGTTGGTCAGCTGAGGTCAGACACAATTCGG,2.41,1.65,1.19,2.03,0.149,2.42,0.879,1.07,0.223,0.908
ATCTCTAGGTAACAAGTTCAGGGAAAGAGAGGAC,1.08,1.19,0.665,1.09,1.23,1.97,1.74,2.3,1.06,1.99
CGAACTAGGTCAGCCAGGACAGTGAATACATTGA,1.87,0.875,0.291,0.649,-0.648,3.55,6.1,5.28,2.28,4.35
GTACCAAGGTGAATAGGACGTTGATGAGTAGGCG,0.0663,-0.214,0.103,-0.344,-0.664,0.537,1.07,0.126,0.338,0.55
ACTAGCCGGCCAAGGGTCACTCAAGATTAGTCCG,2.41,2.53,0.141,2.59,-0.832,3.81,5.6,5.62,3.35,5.18
CCTACTGGGCCAAAGCTCATTGATTCCAATGCTC,-0.596,-0.522,-0.451,-0.576,-0.796,1.48,2.63,4.26,2.45,3.85
TAGCCTAGGTCTTTCAGGGGCCAGTATAGAAAGC,-0.49,-0.379,-0.527,-0.066,-0.296,-0.263,-0.284,-0.623,-0.57,-0.453
CCTAGTTGGTCATGAGGTCACACACCGGATATGA,4.57,4.17,2.56,4,0.753,4.65,4.15,4.5,2.25,3.46
CCTGCTAGGTCAGGGTCAGCTAATCTACAGTATG,3.6,2.42,-0.231,2.55,-0.944,3.92,2.82,3,0.682,1.83
AGAACGAGGGCGCGCTGAGTTGATAGCAGAGTAG,-0.365,-0.482,-0.786,-0.508,-1.21,0.138,0.362,-0.296,-0.293,-0.308
ATCTCTAGGTAAAGAAAGTTCAGTGAATGCAAAT,0.762,4.7,1.94,1.58,0.904,1.38,0.409,0.933,0.542,0.768
GCATATAGGTAATACAAGGTGATAGTCCGATTGT,1.42,0.97,0.0526,-0.116,-0.184,0.93,1.32,0.737,0.438,0.536
CGAAGTAGGTCATTGACAGGACAGTGAATAGTAA,4.75,3.56,0.791,2.6,0.392,5.05,7.92,6.67,4.6,6.57
CCGTACGGGTCACTGACAGGTTATAGCATTTGGA,5.54,4.34,0.355,3.7,-0.392,5.35,3.75,4.06,0.781,2.52
ATATGTAGGTTATCGGGACATTCAGTTTGCGCAT,0.568,0.813,0.715,0.858,0.692,3.3,5.05,4.45,2.25,3.45
CAAACTAGGTCAAAGGTCGAAGTCGAGCCAACCA,7.06,5.62,1.41,4.93,0.909,7.28,13.9,11.2,14.3,13.6
ACTATTAGTTCAGACGAGGGCAACCGATAGGTTG,1.07,1.31,0.305,0.453,0.271,0.817,0.621,0.191,-0.0108,0.00845
TCCAGTTGGTCAAAGGTCACACACTCGAAATGCG,6.2,5.79,3.85,5.42,1.6,6.51,11,9.65,9.86,10.3

Sequence,PBM binding z-score [1],PBM binding z-score [2],PBM binding z-score [3],PBM binding z-score [4],PBM binding z-score [5],PBM binding z-score [6],PBM binding z-score [7],PBM binding z-score [8],PBM binding z-score [9],PBM binding z-score [10]
CAGCCTAGGTCTGGGCCAGTATAGGAGGAACGTT,-0.847,-0.864,-0.89,-1.05,-1.28,-0.798,-0.286,-0.953,-0.869,-0.961
TAGCCTAGGTCATGGGCGAGTATACCACGCGAAC,4.42,3.43,0.0703,2.28,-0.329,4.15,3.46,3.42,0.67,2.09
ATCGAAATGTCGAGGTGAGTATAGAGAAAGGGAA,0.0498,-0.124,-0.716,-0.253,-0.363,0.204,0.315,0.0336,0.162,0.363
ATACCAAGGTGATCGTGTGGTCGTTGATACTAAC,0.493,0.0735,-0.0332,0.23,-0.176,0.206,0.285,0.406,-0.115,-0.212
GCGACTGGGGCAAAGCACGTTACCATAAGGTTGG,-0.454,-0.482,-0.763,-0.305,-0.971,0.875,1.7,2.21,0.24,1.62
ATCTGTAGGTAACCAAGTTCAGTGAATGCCGAAC,0.276,0.775,0.477,0.549,0.153,1.05,0.635,0.922,0.0596,0.358
CCAGACAGGTGAGAAGGTAACTAAGCCTCGATTA,-0.00461,0.0397,-0.256,-0.0609,-0.426,0.532,0.439,0.258,-0.00796,-0.013
CCAGACAGGTGAGAAGGTAATTCAGCCTCGATTA,-0.0604,-0.00281,0.0932,0.0559,-0.31,0.475,0.379,0.635,-0.0755,0.116
TAGCCTTGGTCATTGGGCCAGTATAGTACGCATC,-0.646,-0.599,-0.698,-0.456,-0.537,-0.217,0.338,0.117,-0.34,-0.429
AGTCAAAGTTCACTAGGTAATGTAAGATTCAGCT,4.99,4.85,2.91,3.07,0.939,4.58,7.06,6.01,3.43,5.25
TCAAGTAGGTTACCAATGGGGCATTCAGCTTTCT,0.176,1.6,-0.145,1.17,-0.449,2.16,2.1,2.92,3.34,3.02
TCGAGTACGTTAGGGGCATTCAGAATGGCGTCGA,-0.212,-0.0926,-0.859,0.0159,-1.01,0.403,0.0548,0.205,0.448,0.552
TATACAGGGTCAAAGGCCCGAGTACGAATGTCGA,6.5,6.07,1.91,4.39,2,5.84,6.14,6.28,2.84,5.12
GCAGAGAGGTGAAACGCAGGTAACTCAGGGTGGC,0.782,1.12,-0.671,0.662,-1.3,2.86,1.21,1.02,-0.323,-0.000796
GCGTACGGGTCAAAGGTTATAGCATGAATAGAAT,7.58,5.75,0.516,5.7,-0.18,6.8,10.5,8.74,8.99,9.27
ACAGGCAGGTGATGAAGGTAACTCAGGCTATCAT,-0.308,-0.138,-0.317,-0.214,-0.617,-0.126,0.575,-0.133,0.158,-0.0613
GATACAGGGTCAGCTAGAGGCCAGAGTTTGGAAA,4.24,2.73,-0.116,2.49,-0.678,4.08,3.23,3.01,0.716,2.22
CAAACTAGGTCAAAGGTCTAAGTCGAGCCAACCA,5.29,4.37,0.54,3.21,0.734,6.51,12,10,9.99,11.8
AGAATGAGGTTAAGATCAGGGACACAGAATACAT,2.45,2.04,0.0815,1.81,0.324,3.55,2.54,2.39,0.988,1.85
TCTTGTAGTTCAACAGGAGGTTAAGAAAGATCGA,1.51,2.8,1,1.78,0.269,2.44,0.0566,1.66,2.29,1.89
CCAGACAGGTGTAAGGTAACTCAGTCTGGTACGC,-0.0338,-0.35,-0.126,-0.421,-0.449,0.0692,0.41,0.842,-0.246,0.409
TCATATAGGTCAATGCTAGGTGAAAGTCCGATCT,5.19,4.7,1.51,3.52,1.02,5,5.86,6.06,4.7,5.89
